The source made the active and inactive calls. The calls were made as follows: active = hit-call score of the fitted dose curve at least 0.9, where 1 is the maximum; inactive = score below 0.9.
Assay: CCTE_Shafer_MEA_dev_burst_duration_mean: CCTE's Neural Network Formation Assay for Mean Burst Duration, Shafer Lab (AID 2284045);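 as to AC50: curve fitted for loss meaning shorter burst duration than DMSO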
Experimental: CCTE_Shafer_MEA_dev assay is conducted using Axion Biosystems 48 well microelectrode array (MEA) plates and Maestro recording system. Each well of the MEA plate contains a grid of 16 microelectrodes embedded in the culture surface. Electrically active cells, such as neurons, can be cultured over the electrodes, and electrical activity in these cells can be recorded extracellularly. The spontaneous firing of neurons is captured from each electrode on a microsecond timescale providing both temporally and spatially precise data. […] The CCTE_Shafer_MEA_dev assay uses primary cultures of rat cortical neurons. Recordings are made on days post-plating 5, 7, 9 and 12. As these cultures mature over time, neural networks develop functional activity and form cohesive networks in which electrical activity can be highly coordinated. CCTE_Shafer_MEA_dev_burst_duration_mean is 1 of 19 assay components of the CCTE_Shafer_MEA_dev assay. It measures the average time interval from the first spike (action potential firing) to the last spike in a singe-electrode burst (temporally-clustered group of spikes) during a recording in a microelectrode array (MEA) using Axion Biosystems Maestro 768 channel amplifier with the AxIS adaptive spike detector. The mean burst duration is averaged across the actively bursting electrodes to report a well-mean value. To collapse across multiple recordings made on days post-plating 5, 7, 9 and 12, the trapezoidal area-under-the-curve of the component is calculated.Data from the assay component CCTE_Shafer_MEA_dev_burst_duration_mean was analyzed into 1 assay endpoint. This assay endpoint, CCTE_Shafer_MEA_dev_burst_duration_mean, was analyzed in the negative analysis fitting direction relative to DMSO as the negative control and baseline of activity. Using a type of functional reporter, gain or loss-of-signal activity can be used to understand electrical activity.
On the day prior to culture, each well was coated thoroughly with 150 uL of 0.05% polyethyleneimine (PEI, Sigma Cat P3143) in 50 mM HEPES (Sigma Cat H7523) at a pH of 8. The plate was incubated at 37C for one hour. PEI was rinsed out with 500 uL of sterile water three times. Plates were stored at 4C until the day of culture. This culture was plated at a seeding density of 1.5 x 10^5 cells/well on a 48-well MEA plate, prepared as described above. Cells were administered via a 25 uL media/laminin ([…]; Sigma Cat L2020-1MG) drop directly onto the microelectrode array, as adding the cells with the laminin results in better attachment than pre-coating with laminin. After 2 hours, an additional 475 uL of cortical media was added and the cells returned to the incubator. Exposure starts at day 0 of plating and is continued over twelve days of network development until the experiment is terminated. Cells are fed with fresh medium on DIV 5 and 9, following the recordings on those days. The entire volume of media in the well is exchanged and any vehicle or compound treatment is renewed. Complete details are found in OP-NHEERL/ISTD/SBB/TJS/2015-03-r0 (available on request, email shafer.tim@epa.gov). Measurement of the electrical activity is non-invasive, and recordings can be made from the same plate over multiple different days of the culture. In cortical neurons, this allows for the measurement of extracellular action potentials over the period during which networks form in the MEA plate.

Row | Structure (SMILES) | outcome | AC50
1 | O=C(O)C(F)(F)C(F)(F)C(F)(F)C(F)(F)C(F)(F)C(F)(F)C(F)(F)C(F)(F)C(F)(F)C(F)(F)F | inactive | –
2 | O=C(O)C(F)(F)C(F)(F)C(F)(F)C(F)(F)C(F)(F)C(F)(F)F | inactive | –
3 | CC(=O)[O][Hg][c]1ccccc1 | – | 9.63 nM (active)
4 | COP(=O)(OC)O/C(=C\Cl)c1cc(Cl)c(Cl)cc1Cl | inactive | –
5 | CCC(=O)C(CC(C)N(C)C)(c1ccccc1)c1ccccc1 (stereo unspecified) | inactive | –
6 | O=C1C2(Cl)C3(Cl)C4(Cl)C(Cl)(Cl)C5(Cl)C3(Cl)C1(Cl)C5(Cl)C24Cl (stereo unspecified) | inactive | –
7 | ClC1(Cl)C2(Cl)C3(Cl)C4(Cl)C(Cl)(Cl)C5(Cl)C3(Cl)C1(Cl)C5(Cl)C24Cl (stereo unspecified) | inactive | –
8 | CC(C)(C)c1cc(O)ccc1O | inactive | –
9 | C=C(C)C(=O)[O][Sn]([CH2]CCC)([CH2]CCC)[CH2]CCC | – | 26.6 nM (active)
10 | Cn1sc(Cl)cc1=O | – | 7640 nM (active)
11 | CCOP(=S)(OCC)Oc1nc(Cl)c(Cl)cc1Cl | inactive | –

Reference: PubChem BioAssay (EPA / NIEHS)
